Screening data from PubChem.
LANA-H2B inh: blocks KSHV LANA binding to histone H2A/H2B; AID 2629; inhibition, % (no concentration beside the values); cell-free LANA-H2A/H2B peptide, fluorescence polarization; hit rate 0.6% among 320,000; Q9QR71; in the data active = inhibition mostly above about 10%, no sharp cut-off; inactive = mostly below about 6.7%
Rtt109 Vps75: C. albicans Rtt109 histone acetyltransferase inhibition. Q5AAJ8. purified Rtt109/Vps75, ThioGlo CoA-SH fluorescence, 4 h. hit rate 0.16% among 330,000. inhibition, % at 34.9 µM. AID 540336;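 active = inhibition of at least 50% in every replicate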
Target sequence (Q5AAJ8 whole entry, looked up): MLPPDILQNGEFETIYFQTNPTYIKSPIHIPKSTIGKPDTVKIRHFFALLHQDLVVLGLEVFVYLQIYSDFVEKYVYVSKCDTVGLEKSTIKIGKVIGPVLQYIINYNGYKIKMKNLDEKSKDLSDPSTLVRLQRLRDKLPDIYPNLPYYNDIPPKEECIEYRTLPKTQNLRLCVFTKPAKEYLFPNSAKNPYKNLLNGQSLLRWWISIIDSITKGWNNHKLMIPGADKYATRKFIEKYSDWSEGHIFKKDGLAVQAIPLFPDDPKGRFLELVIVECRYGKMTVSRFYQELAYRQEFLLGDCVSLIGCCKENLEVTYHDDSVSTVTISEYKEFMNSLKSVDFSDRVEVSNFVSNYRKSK
ABHD5-PLIN5 inh: ABHD5-PLIN5 protein interaction inhibition; Q00G26+Q8WTS1; Split G. princeps luciferase complementation, luminescence, 4 h; inhibition, % at 4 µM; hit rate 0.78% among 360,000; AID 602281;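 active = inhibition above the mean inhibition across every tested compound plus 3 SD, cut at about 22% in these data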;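 also: 0% = DMSO only wells and the 100% control is not disclosed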
rCAG binder: r(CAG) repeat RNA binding | hit rate 1.3% among 370,000 | TO-PRO-1 dye displacement fluorescence | AID 651821 | inhibition, % at 3 µM;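 active = inhibition above the plate cutoff, the mean of all test compounds on that plate plus 3 SD, cut at about 35% in these data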;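 also: 0% = DMSO alone and 100% = 100 µM mitoxantrone as full dye displacement; higher means more dye released from RNA so lower well fluorescence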
PRMT1 inh: inhibitors of human PRMT1 | AID 652257 | hit rate 1.3% among 370,000 | recombinant PRMT1, activity-based probe fluorescence polarization | inhibition, % at 2.79 µM | Q99873;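 active = inhibition above about 21% made by adding two undisclosed values, limit read from the data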
ALR inh: blocks human ALR sulfhydryl oxidase activity; purified ALR, DTT oxidation, H2O2 HRP-luminol luminescence; inhibition, % (no concentration beside the values); hit rate 3.8% among 290,000;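 active = mean replicate inhibition above about 79%, with every replicate also reaching it, limit read from the data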
Target sequence (P55789 whole entry, looked up): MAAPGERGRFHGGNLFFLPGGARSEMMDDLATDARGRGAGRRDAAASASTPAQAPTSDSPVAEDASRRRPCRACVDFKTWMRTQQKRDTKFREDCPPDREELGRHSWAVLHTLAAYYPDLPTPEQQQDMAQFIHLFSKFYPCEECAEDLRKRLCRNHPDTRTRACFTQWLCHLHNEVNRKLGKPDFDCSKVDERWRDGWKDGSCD
PRMT1 confirm: PRMT1 (human) inhibition, FP confirmation; AID 687036; hit rate 42% among 3,300; recombinant His-PRMT1, activity-based probe fluorescence polarization; shares compounds with PRMT1 inh; inhibition, % at 2.79 µM;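 active = mean inhibition across replicates above the hit cutoff derived for the earlier primary screen, cut at about 22% in these data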
* marks the source's active call; other numbers are inactive results; i = inactive; . = not tested or not shown. Sampled rows, rich in hits. Any-hit rate of the full collection: about 5.9%.

SMILES	LANA-H2B inh	Rtt109 Vps75	ABHD5-PLIN5 inh	rCAG binder	PRMT1 inh	ALR inh	PRMT1 confirm
COCc1cc(N2CCN(C(=O)OC(C)(C)C)C[C@@H]2C)ccc1N1CC[C@H](O)C1	.	.	.	9.8	58.4*	.	7.0
Cc1cccn2cc(CSc3nnc(Nc4ccc(C(C)C)cc4)s3)nc12	2.0	-0.2	2.5	4.3	-2.1	12.1	.
NCCSC1CC(=O)N(Cc2ccc(F)cc2)C1=O (stereo not drawn)	-2.6	-14.3	-0.1	2.1	27.1*	-0.1	11.0
O=C(O)C1C2C=CC(O2)C1C(=O)Nc1ccccc1C(F)(F)F (stereo not drawn)	-3.7	-4.4	15.8	4.4	85.2*	-19.2	24.1*
Nc1ccc(Oc2ccc(F)cc2)nc1	0.0	2.3	-4.0	-10.0	26.1*	-2.9	-2.5
CCC(=O)Nc1ccc(S(=O)(=O)Nc2ncccn2)cc1	1.4	-3.5	-12.5	2.1	-2.5	.	.
CC1CCN(C(=O)N[C@@H](Cc2ccccc2)C(=O)O)CC1	0.1	6.6	-4.1	-1.3	-0.3	-2.6	.
CC1CC(C)CN(S(=O)(=O)c2ccc(C(=O)Nc3nnc(-c4cccs4)o3)cc2)C1 (stereo not drawn)	-3.9	-4.8	-3.9	30.1	-0.9	72.3	.
O=C(NC(=S)N1CCCCC1CO)c1cccs1 (stereo not drawn)	8.7	0.9	5.4	1.9	33.4*	6.6	13.4
NC(=O)SCC(=O)Nc1cccc(Cl)c1	-3.6	-14.5	-22.9	5.2	73.2*	99.5*	100.7*
NC(=O)c1ccc(SCC(=O)OCC(=O)NCc2ccco2)c([N+](=O)[O-])c1	-0.5	-2.5	-0.2	7.4	26.1*	-17.3	1.5
NC(=O)C1CCN(C(=O)c2cccc(S(=O)(=O)N3CCc4ccccc4C3)c2)CC1	8.5	-0.5	0.0	-4.0	-2.0	3.2	.
O=C(NC(=S)NC1CCSC1=O)c1cccs1 (stereo not drawn)	0.6	2.1	-6.1	2.6	35.9*	34.5	10.5
O=C(NCc1n[nH]c(=S)n1-c1ccc(F)cc1)c1ccc(S(=O)(=O)N2CCCC2)cc1	-0.9	-6.6	-6.3	2.5	-1.8	30.9	.
Cc1ccc2c(c1)c1c(n2CC(O)CN2C(=O)CNC2=O)C(=O)CCC1 (stereo not drawn)	-3.4	-6.0	15.7	7.8	33.1*	.	1.2
CC(/C=C/c1ccc(C)o1)=C\C(=O)O	-0.5	1.6	13.1	0.2	29.7*	55.2	11.7
C#Cc1cccc(OCC(C)CN2CCC(C(O)(c3ccccc3)c3ccccc3)CC2)c1 (stereo not drawn)	.	.	.	0.4	-4.7	.	.
COc1ccc(OC)c(S(=O)(=O)NC(=O)C2(C)CCN2C(=O)C2(c3ccc(Cl)cc3)CC2)c1 (stereo not drawn)	.	.	9.6	23.9	7.5	.	.
COc1cc(O)c(C(CCN2CCN(c3ccccc3)CC2)c2ccc(N(C)C)cc2)c(OC)c1 (stereo not drawn)	0.9	-3.8	5.6	-3.6	3.2	-13.7	.
Cc1ccc(C2CCC3(CCC(=O)N3CCOC(=O)Nc3cccc(C#N)c3)CC2)cc1 (stereo not drawn)	.	.	.	3.6	-1.6	.	.
N#CC1=C(N)C(C#N)(C#N)[C@H](c2ccoc2)[C@H]2CN(Cc3ccccc3)CC=C12	23.4*	-1.0	8.0	-9.1	33.2*	-18.6	4.9
CN1CCN(C(=O)C2Cc3c(-c4ccc5c(c4)OCO5)ccnc3O2)CC1 (stereo not drawn)	.	.	-0.7	0.0	-1.2	.	.
COc1cc2c3c(cccc3c1)C(=O)N(CCN1CCCC1)C2=O	.	.	-0.1	11.7	3.7	.	.
COC(=O)C1=C(CSc2nc3c(cc2C#N)CN(C)CC3)OC(N)=C(C#N)C1c1ccccc1F (stereo not drawn)	5.5	8.0	-2.0	.	.	-4.2	.
Cc1ccc2c(CC(=O)N(C)c3c(N)n(Cc4ccccc4)c(=O)[nH]c3=O)coc2c1	-4.1	-6.3	1.2	0.9	94.1*	-7.6	-2.0
SMILES	LANA-H2B inh	Rtt109 Vps75	ABHD5-PLIN5 inh	rCAG binder	PRMT1 inh	ALR inh	PRMT1 confirm
Cc1ccc(CNS(=O)(=O)c2cc(F)ccc2CN2C(=O)c3cccnc3C2=O)o1	-5.2	-4.6	11.1	0.0	25.0*	7.2	-0.4
COc1c2occc2c(OC)c2c(=O)cc(C)oc12	5.2	-1.3	-5.7	0.0	1.2	4.8	.
COc1ccccc1NC(=O)c1c(NC(=O)CCC(=O)O)sc2c1CCCCC2	-0.2	31.8	-4.6	13.3	31.8*	97.7*	-0.8
O=C(O)c1ccc(S(=O)(=O)Cc2ccccc2)cc1	7.5	-4.8	-1.6	-2.6	24.9*	-12.5	16.7
C#CCN(C(=O)C1CCC(=O)N(CCc2cccc(F)c2)C1)C1CCCCC1 (stereo not drawn)	.	.	-4.9	-1.6	-1.6	.	.
Oc1cc(O)c(CN2CCOCC2)cc1CN1CCOCC1	.	101.2*	22.4*	8.1	28.6*	.	0.3
CCS(=O)(=O)N1CCN=C1SCc1ccccc1	-3.9	6.1	-4.5	-0.5	1.1	-4.7	.
S=C(NCc1ccco1)NCc1ccco1	.	-0.6	-14.1	11.1	26.7*	.	7.0
Cn1c(N)c(C(=O)CSc2nc3ccccc3[nH]2)c(=O)n(C)c1=O	3.2	-9.7	-9.9	1.6	27.9*	12.6	1.0
Cc1nc(SC2CC(=O)N(c3ccccc3)C2=O)nc2c1CCCC2 (stereo not drawn)	-1.9	-4.7	-10.2	-1.4	7.5	4.1	.
O=C(O)Cc1sc(Nc2ccc(F)cc2)nc1-c1cccs1	5.3	-0.7	-17.7	24.9	31.4*	41.3	2.5
COc1ccc(N2C(=O)CC(NCc3cccc(F)c3)C2=O)cc1 (stereo not drawn)	-2.0	-7.7	0.5	0.7	54.8*	3.9	4.9
CC12CCC(C(=O)N(CSC(=S)N/N=C\c3ccccc3O)C1=O)C2(C)C (stereo not drawn)	0.7	4.6	1.4	30.1	24.8*	-6.1	2.9
O=C(Nc1ccncc1)c1sc2ccccc2c1Cl	-0.6	2.5	3.1	-0.4	8.7	.	.
C[C@H](CO)N1C[C@H](C)[C@@H](CN(C)C(=O)Nc2ccccc2)Oc2ccc(NC(=O)Nc3ccc4c(c3)OCO4)cc2C1=O	-3.4	10.2	13.7	22.1	5.1	-16.6	.
Cc1ccc(C(=O)C2CCN(CC(=O)N(C)C3CCCCC3)CC2)cc1	.	.	.	-4.0	-1.1	.	.
Nc1ccc2nc3c(=O)n(CCc4ccccc4)c(=O)[nH]c3nc2c1	6.3	.	-14.0	-222.5	135.8*	-1.1	123.0*
Cc1cc(N2CCN(C(=O)OC(C)(C)C)C[C@@H]2C)ccc1N1CCN(Cc2ccccc2)[C@H](C)C1	.	.	.	3.3	2.7	.	.
C[C@H]1[C@H](NC(=O)c2ccc(C(F)(F)F)cc2)CC[C@@]23CCCN2C(=O)CCC[C@@H]13	.	.	.	.	53.5*	.	-0.1
CNc1nc2c3ccccc3n(C(C)=O)c2s1	-9.3	-1.0	-27.2	4.3	3.9	.	.
O=C1c2ccccc2-c2onc3ccc(N4CCCC4)c1c23	.	12.3	13.6	-255.7	89.5*	.	74.0*
Cc1ccc(NC(=O)CC(=O)Nc2ccc(C)c(C)c2)cc1C	0.0	1.0	2.4	1.5	-1.5	2.8	.
COc1ccc(C2=Nc3ccccc3N(C(=O)c3ccncc3)C2C(=O)NC(C)(C)C)cc1 (stereo not drawn)	.	.	-5.4	1.8	-2.1	.	.
